Assay results reported in PubChem BioAssay (EPA / NIEHS).
Values joined by “and” are separate entries in the source; they are usually repeats but may differ in a detail not shown here. Equal entries are not always repeated. Records with an inconclusive call do not appear. Some compounds were tested as several samples or in several runs, with calls that do not always agree. Active and inactive are the calls of the source. Rule for the calls, unless noted: active = hit-call score of the fitted dose curve at least 0.9, where 1 is the maximum; inactive = score below 0.9. Peptide text beside a SMILES is read from it.

System: not listed separately
Experiment: CCTE_Shafer_MEA_dev_network_spike_number: CCTE's Neural Network Formation Assay for Number of Network Spikes, Shafer Lab (AID 2284048);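 note: synchronized bursts across electrodes counted on days 5 7 9 12 and integrated as AUC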;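 for AC50: fit as a loss of signal meaning fewer network spikes than DMSO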
In short: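 Extracellular recordings from 16-electrode wells track network formation in rat cortical cultures under continuous treatment from plating. The endpoint is network spike number, expressed as AUC across DIV 5–12 relative to DMSO vehicle.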
With `C[N+](C)(C)CCCNS(=O)(=O)C(F)(F)C(F)(F)C(F)(F)C(F)(F)C(F)(F)C(F)(F)C(F)(F)C(F)(F)F` the AC50 was 1.43 µM (active) and the outcome was “inactive”.
For `COC(=O)[C@H](Cc1ccccc1)NC(=O)[C@@H](N)CC(=O)O` (H-Asp-Phe-OMe), the outcome was “inactive”.
For `Cc1c(C(=O)c2c[nH]n(C)c2=O)ccc(S(C)(=O)=O)c1C1=NOCC1`, the outcome was “inactive”.
For `Cc1noc(NS(=O)(=O)c2ccc(N)cc2)c1C`, the outcome was “inactive”.
With `CCCCNS(=O)(=O)c1ccccc1` the outcome was “inactive”.

System: not listed separately
Experiment: CCTE_Shafer_MEA_dev_network_spike_peak: CCTE's Neural Network Formation Assay for Mean Number of Electrodes in Network Spike, Shafer Lab (AID 2284049);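 for AC50: fitted for loss of signal meaning fewer electrodes in network spikes than DMSO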
In short: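 Continuous 12-day exposure of rat cortical cultures, starting at plating, on MEA plates. Endpoint: electrodes participating in network-spike peaks, AUC across DIV 5–12, DMSO as negative control.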
For `C[N+](C)(C)CCCNS(=O)(=O)C(F)(F)C(F)(F)C(F)(F)C(F)(F)C(F)(F)C(F)(F)C(F)(F)C(F)(F)F`, the AC50 was 1.11 µM (active) and 1.4 µM (active).
In the case of `COC(=O)[C@H](Cc1ccccc1)NC(=O)[C@@H](N)CC(=O)O` (H-Asp-Phe-OMe), the outcome is reported as “inactive”.
For `Cc1c(C(=O)c2c[nH]n(C)c2=O)ccc(S(C)(=O)=O)c1C1=NOCC1`, the outcome was “inactive”.
For `Cc1noc(NS(=O)(=O)c2ccc(N)cc2)c1C`, the outcome was “inactive”.
In the case of `CCCCNS(=O)(=O)c1ccccc1`, the AC50 is reported as 78.5 µM (active).

System: DIO2 (gene 1734)
Experiment: CCTE_GLTED_hDIO2: CCTE's human Deiodinase 2 (DIO2) Inhibition Assay, Great Lakes Toxicology and Ecology Division (GLTED) Lab (AID 2284050; active = hit-call score of the fitted dose curve at least 0.9, where 1 is the maximum)
In short: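 Inhibition is judged by reduced iodide release: uninhibited human DIO2 frees iodide from substrate over 3 h, measured afterward by Sandell-Kolthoff colorimetry. Iodinated chemicals or nitrite, iron and thiocyanate may interfere.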
In the case of `CCCCC/C=C\C/C=C\CCCCCCCC(=O)O`, the AC50 is reported as 36.8 µM (active).
In the case of `CCCCCCCCCCCCCCCCCCOS(=O)(=O)O`, the AC50 is reported as 40.6 µM (active).
In the case of `O=C(O)c1cc(O)c2ccccc2c1O`, the AC50 is reported as 51 µM (active).
For `CCCCCCCOC(=O)c1ccc(O)cc1`, the AC50 was 106 µM (active).
With `CCCCCCCCCCCCc1ccc(O)cc1` the AC50 was 69.7 µM (active).
In the case of `C/C=C/C=C/CCCCCCCO`, the AC50 is reported as 19.9 µM (active).
For `O=c1c(O)c(-c2ccc(O)cc2O)oc2cc(O)cc(O)c12`, the AC50 was 55.4 µM (active).

System: not listed separately
Experiment: CCTE_Shafer_MEA_dev_spike_duration_mean: CCTE's Neural Network Formation Assay for Mean Spike Duration, Shafer Lab (AID 2284051);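 note: mean network spike duration pooled as area under curve over DIV 5 to 12 recordings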;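 for AC50: potency for a decrease in mean network spike duration versus DMSO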
In short: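 Readout is the average length of network spikes, clustered firing across electrodes, summed over DIV 5, 7, 9 and 12 as area under the curve. Neurons from rat cortex developed networks on MEA plates under continuous 12-day exposure.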
With `C[N+](C)(C)CCCNS(=O)(=O)C(F)(F)C(F)(F)C(F)(F)C(F)(F)C(F)(F)C(F)(F)C(F)(F)C(F)(F)F` the AC50 was 2.58 µM (active) and the outcome was “inactive”.
With `COC(=O)[C@H](Cc1ccccc1)NC(=O)[C@@H](N)CC(=O)O` (H-Asp-Phe-OMe) the outcome was “inactive”.
With `Cc1c(C(=O)c2c[nH]n(C)c2=O)ccc(S(C)(=O)=O)c1C1=NOCC1` the outcome was “inactive”.
With `Cc1noc(NS(=O)(=O)c2ccc(N)cc2)c1C` the outcome was “inactive”.
In the case of `CCCCNS(=O)(=O)c1ccccc1`, the AC50 is reported as 50.5 µM (active).

System: not listed separately
Experiment: CCTE_Shafer_MEA_dev_network_spike_duration_std: CCTE's Neural Network Formation Assay for Standard Deviation of Network Spike Duration, Shafer Lab (AID 2284052);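 note: hits are decreases in network spike duration SD versus DMSO vehicle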
Protocol: CCTE_Shafer_MEA_dev assay is conducted using Axion Biosystems 48 well microelectrode array (MEA) plates and Maestro recording system. Each well of the MEA plate contains a grid of 16 microelectrodes embedded in the culture surface. Electrically active cells, such as neurons, can be cultured over the electrodes, and electrical activity in these cells can be recorded extracellularly. The spontaneous firing of neurons is captured from each electrode on a microsecond timescale providing both temporally and spatially precise data. […] The CCTE_Shafer_MEA_dev assay uses primary cultures of rat cortical neurons. Recordings are made on days post-plating 5, 7, 9 and 12. As these cultures mature over time, neural networks develop functional activity and form cohesive networks in which electrical activity can be highly coordinated. CCTE_Shafer_MEA_dev_network_spike_duration_std is 1 of 19 assay components of the CCTE_Shafer_MEA_dev assay. It measures the standard deviation of the duration of network spikes (temporally-clustered groups of action potential firing across multiple electrodes) during a recording in a microelectrode array (MEA) using Axion Biosystems Maestro 768 channel amplifier with the AxIS adaptive spike detector. To collapse across multiple recordings made on days post-plating 5, 7, 9 and 12, the trapezoidal area-under-the-curve of the component is calculated.Data from the assay component CCTE_Shafer_MEA_dev_network_spike_duration_std was analyzed into 1 assay endpoint. This assay endpoint, CCTE_Shafer_MEA_dev_network_spike_duration_std, was analyzed in the negative analysis fitting direction relative to DMSO as the negative control and baseline of activity. Using a type of functional reporter, gain or loss-of-signal activity can be used to understand electrical activity.
On the day prior to culture, each well was coated thoroughly with 150 uL of 0.05% polyethyleneimine (PEI, Sigma Cat P3143) in 50 mM HEPES (Sigma Cat H7523) at a pH of 8. The plate was incubated at 37C for one hour. PEI was rinsed out with 500 uL of sterile water three times. Plates were stored at 4C until the day of culture. This culture was plated at a seeding density of 1.5 x 10^5 cells/well on a 48-well MEA plate, prepared as described above. Cells were administered via a 25 uL media/laminin ([…]; Sigma Cat L2020-1MG) drop directly onto the microelectrode array, as adding the cells with the laminin results in better attachment than pre-coating with laminin. After 2 hours, an additional 475 uL of cortical media was added and the cells returned to the incubator. Exposure starts at day 0 of plating and is continued over twelve days of network development until the experiment is terminated. Cells are fed with fresh medium on DIV 5 and 9, following the recordings on those days. The entire volume of media in the well is exchanged and any vehicle or compound treatment is renewed. Complete details are found in OP-NHEERL/ISTD/SBB/TJS/2015-03-r0 (available on request, email shafer.tim@epa.gov). Measurement of the electrical activity is non-invasive, and recordings can be made from the same plate over multiple different days of the culture. In cortical neurons, this allows for the measurement of extracellular action potentials over the period during which networks form in the MEA plate.
With `C[N+](C)(C)CCCNS(=O)(=O)C(F)(F)C(F)(F)C(F)(F)C(F)(F)C(F)(F)C(F)(F)C(F)(F)C(F)(F)F` the outcome was “inactive”.
For `COC(=O)[C@H](Cc1ccccc1)NC(=O)[C@@H](N)CC(=O)O` (H-Asp-Phe-OMe), the outcome was “inactive”.
In the case of `Cc1c(C(=O)c2c[nH]n(C)c2=O)ccc(S(C)(=O)=O)c1C1=NOCC1`, the outcome is reported as “inactive”.
With `Cc1noc(NS(=O)(=O)c2ccc(N)cc2)c1C` the outcome was “inactive”.
For `CCCCNS(=O)(=O)c1ccccc1`, the outcome was “inactive”.

System: not listed separately
Experiment: CCTE_Shafer_MEA_dev_per_network_spike_spike_number_mean: CCTE's Neural Network Formation Assay for Mean Number of Spikes in a Network Spike, Shafer Lab (AID 2284053)
In short: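 Continuous twelve-day exposure of developing rat cortical networks grown over 16 microelectrodes per well; spontaneous firing is captured at four time points, and the per-network-spike spike number is integrated over development by trapezoidal AUC.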
For `C[N+](C)(C)CCCNS(=O)(=O)C(F)(F)C(F)(F)C(F)(F)C(F)(F)C(F)(F)C(F)(F)C(F)(F)C(F)(F)F`, the AC50 was 901 nM (active) and 1.36 µM (active).
For `COC(=O)[C@H](Cc1ccccc1)NC(=O)[C@@H](N)CC(=O)O` (H-Asp-Phe-OMe), the outcome was “inactive”.
In the case of `Cc1c(C(=O)c2c[nH]n(C)c2=O)ccc(S(C)(=O)=O)c1C1=NOCC1`, the outcome is reported as “inactive”.
With `Cc1noc(NS(=O)(=O)c2ccc(N)cc2)c1C` the outcome was “inactive”.
With `CCCCNS(=O)(=O)c1ccccc1` the outcome was “inactive”.

System: not listed separately
Experiment: CCTE_Shafer_MEA_dev_per_network_spike_spike_percent: CCTE's Neural Network Formation Assay for Percent of Spikes in a Network Spike, Shafer Lab (AID 2284054)
In short: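 Developing networks of rat cortical neurons are dosed at day 0 and recorded extracellularly four times up to day 12. The endpoint is the area under the curve of percent spikes in network spikes, fitted in the negative direction relative to DMSO.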
For `C[N+](C)(C)CCCNS(=O)(=O)C(F)(F)C(F)(F)C(F)(F)C(F)(F)C(F)(F)C(F)(F)C(F)(F)C(F)(F)F`, the AC50 was 2.55 µM (active) and the outcome was “inactive”.
With `COC(=O)[C@H](Cc1ccccc1)NC(=O)[C@@H](N)CC(=O)O` (H-Asp-Phe-OMe) the outcome was “inactive”.
In the case of `Cc1c(C(=O)c2c[nH]n(C)c2=O)ccc(S(C)(=O)=O)c1C1=NOCC1`, the outcome is reported as “inactive”.
With `Cc1noc(NS(=O)(=O)c2ccc(N)cc2)c1C` the outcome was “inactive”.
In the case of `CCCCNS(=O)(=O)c1ccccc1`, the outcome is reported as “inactive”.

System: DIO3 (gene 1735)
Experiment: CCTE_GLTED_hDIO3: CCTE's human Deiodinase 3 (DIO3) Inhibition Assay, Great Lakes Toxicology and Ecology Division (GLTED) Lab (AID 2284055; active = hit-call score of the fitted dose curve at least 0.9, where 1 is the maximum;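 note: potency is for inhibition seen as loss of released iodide signal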)
In short: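 Human type 3 deiodinase, expressed via adenovirus system, was exposed to test chemicals for 3 hours in a cell-free format. Released iodide was then determined spectrophotometrically by Sandell-Kolthoff; plates ran in triplicate.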
In the case of `CCCCC/C=C\C/C=C\CCCCCCCC(=O)O`, the AC50 is reported as 16.9 µM (active).
In the case of `CCCCCCCCCCCCCCCCCCOS(=O)(=O)O`, the AC50 is reported as 3.04 µM (active).
For `O=C(O)c1cc(O)c2ccccc2c1O`, the AC50 was 54.1 µM (active).
In the case of `CCCCCCCOC(=O)c1ccc(O)cc1`, the AC50 is reported as 80.8 µM (active).
With `CCCCCCCCCCCCc1ccc(O)cc1` the AC50 was 11.2 µM (active).
In the case of `C/C=C/C=C/CCCCCCCO`, the AC50 is reported as 16.4 µM (active).
With `O=c1c(O)c(-c2ccc(O)cc2O)oc2cc(O)cc(O)c12` the AC50 was 33.5 µM (active).

System: not listed separately
Experiment: CCTE_Shafer_MEA_dev_LDH: CCTE's Lactate Dehydrogenase Assay for Cytotoxicity in the Neural Network Formation Assay, Shafer Lab (AID 2284068; active = hit-call score of the fitted dose curve at least 0.9, where 1 is the maximum;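 note: exposure for twelve days from plating with re-dosing on DIV 5 and 9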)
In short: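 Cytotoxicity companion to network-formation recordings: rat cortical neurons received compound over 12 days of development, re-dosed at DIV 5 and 9 feeds. Viability was inferred from LDH enzyme activity relative to DMSO.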
With `C[N+](C)(C)CCCNS(=O)(=O)C(F)(F)C(F)(F)C(F)(F)C(F)(F)C(F)(F)C(F)(F)C(F)(F)C(F)(F)F` the AC50 was 15 µM (active).
With `COC(=O)[C@H](Cc1ccccc1)NC(=O)[C@@H](N)CC(=O)O` (H-Asp-Phe-OMe) the outcome was “inactive”.
With `Cc1noc(NS(=O)(=O)c2ccc(N)cc2)c1C` the outcome was “inactive”.
For `CCCCNS(=O)(=O)c1ccccc1`, the outcome was “inactive”.

System: not listed separately
Experiment: CCTE_Shafer_MEA_acute_AB: CCTE's Alamar Blue Assay for Cytotoxicity in the Neural Acute Assay, Shafer Lab (AID 2284069; active = hit-call score of the fitted dose curve at least 0.9, where 1 is the maximum;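 note: active compounds lower the viability signal compared with DMSO wells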)
In short: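 Metabolic activity in chemically exposed rat cortical neurons (MEA cultures, day 13/15 post-plating) measured via CellTiter Blue resazurin reduction, 544/590 nm fluorescence; fitted relative to DMSO, with signal loss indicating reduced viability.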
With `Nc1cccc(N)n1` the outcome was “inactive”.
With `CC(CCC(=O)O)(c1ccc(O)cc1)c1ccc(O)cc1` the outcome was “inactive”.
With `c1ccc(Nc2cccc3ccccc23)cc1` the outcome was “inactive”.
With `Cc1c(C(=O)c2c[nH]n(C)c2=O)ccc(S(C)(=O)=O)c1C1=NOCC1` the outcome was “inactive”.
In the case of `C1CNCCN1`, the outcome is reported as “inactive”.
